This is an account of results in the supplement of paper PMC6555819.

In the experiment the test system is VDR:RXRa (NR concentration 270 nM, RXRa partner concentration 90 nM). Nature of the experiment: PBM binding z-score (relative to random genomic background probes); higher = stronger binding; sequences stand for … in GC…GCGATTGACAGCGTAGAATGAAGG
As for the experimental part:
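Protein-binding microarray (Agilent 4x180K custom design, double-stranded 60-nt probes: 5' GC cap, 34-nt variable region, 24-nt constant primer region; full probe sequence given). Purified or IVT nuclear receptor:RXRα heterodimers (3:1 NR:RXRα, mostly 270:90 nM) or homodimers were incubated for 1 h in PBS with 2% milk and no ligand, then detected with Alexa488 antibodies. Fluorescence from o1-orientation probes (~5 replicates averaged) was converted to z-scores against 500 random hg19 background probes. Variable regions are seed direct-repeat (DR0–DR5) sites, all their single-nucleotide variants and half-site ablations.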
For CGTCCAAGGTCATAGGAGGTCAGCGAAGACAGAT, the PBM binding z-score came to 6.6.

In turn, GATACTGGGTCAGCTAGAGGCCAGAGTATGGAAA registered a PBM binding z-score of 0.938.

Take TCAATGAGGTTAAAGATCAGGGAACGTGGCGTCG: the PBM binding z-score is 2.04.

Turning to GCATATAGGTAATACAAGGTGAAAGTTCGATTGT, the PBM binding z-score came to 1.17.

Regarding GGAACGAGGGCAAAGTTGATCGCATCTGTCGACG, the PBM binding z-score worked out at 1.1.

For AGAATGAGGTTATTAAGATCAGGGCATTGCGGTC, the PBM binding z-score was 3.01.

In turn, ATCGAAAGGTGGAAGGTGAGTATACCCACCCGAA came in with a PBM binding z-score of 0.0525.

Sequence CCTACTGGGCCACGAAAGCTCATTGATTCAGTGA displayed a PBM binding z-score of -0.828.

For the sequence ATCTCTAGGTAAGACTCCGTTCAGTGAAGAACGC, the PBM binding z-score is 0.0228.

In the case of TCATATAGGTAAATGCTAGGTAAAAGTCCGATCT, the PBM binding z-score was 0.968.

Take CAGCCTAGGTCAGGGCCAGTCTAGGAGGAACGTT: the PBM binding z-score was 0.0507.

For ATCTCTAGTTAAAGATAGTTCAGTGAATGCAAAT, the PBM binding z-score is 1.04.

In the case of AGTCAAAGTTCATCTAGGTAACTTAAGATATGCT, the PBM binding z-score is 4.95.

TAGCCTAGGTCATGGGGCAGTATACCACGCGAAC displayed a PBM binding z-score of 2.45.

The sequence CCTACTGGGCAATTCAGAGGTCATTGATCATATG had a PBM binding z-score of 3.49.

In turn, ATCGATAGGTCGACGAGGTGAGTATACACCGTTT returned a PBM binding z-score of 2.96.

Turning to GCATATAGGTAATACAAGGGGAAAGTCCGATTGT, the PBM binding z-score is -0.0932.

TCTGCTAGGTCAGCTGGTCAGCTAACGAGCTGCC gave a PBM binding z-score of 0.12.

Turning to TCTTGTAGATCAACAGGAGGTAAAGAAAGATCGA, the PBM binding z-score stood at 0.194.

GTTGCTAGGTCAGGTTGGTCAGCTAACGGGTACG had a PBM binding z-score of 0.892.

In turn, TCTCGGAGGACACGAAAGGTCAGAGATCGACATC registered a PBM binding z-score of 3.42.

As to AGTACGAGGGCACGCTGAGTTGATAGCAGAGTAG, the PBM binding z-score amounted to 2.29.

In turn, TAGCCTAGGTCAGATCGGGCCAGAATACGCTATA came in with a PBM binding z-score of 0.522.

Sequence ATCTCTAGGTAAAGTTCAGAGAAAGATCGATAGA registered a PBM binding z-score of 1.41.

In turn, ATCTCTAGGTAAGACTCAGTTCAGTGGAGAACGC returned a PBM binding z-score of 0.529.

With GATACAGGGTCAAGACCAGAGTACGCGTATTGAT, the PBM binding z-score worked out at 4.33.

On to GGAACGAGGGCATTCGAGTTGGTAGCATGGCGAT, for which the PBM binding z-score was found to be 2.35.

Turning to GGAACGAGGGGAAAGTTGATAGCATCTGTCGACG, the PBM binding z-score was -0.259.

Take GATACAGGGTCAGCTAGAGGCCCGAGTATGGAAA: the PBM binding z-score was determined as 2.11.

CCTTACGGGTCACTGTCAGGTTATAGCATTTGGA showed a PBM binding z-score of 3.87.

Sequence CATACGGGGTCAGCTAGGCCAGAGTAGGGACGGC returned a PBM binding z-score of 6.

Take GCTACTAGTTGAAAGGGCAACCGAATGATTCTCG: the PBM binding z-score came out at 0.234.

The sequence CAGCCTAGGTCAGGGCCAATATAGGAGGAACGTT registered a PBM binding z-score of 0.378.

CGAACGAGGGCATGAGTGGATAGCAAATGCCGAT registered a PBM binding z-score of 0.295.

The sequence TCATATAGCTAAACAGGTGAAAGTCCGTAAGTTA displayed a PBM binding z-score of 0.43.

TCTTGTAGATCAATAGAGGTTAAGTAAGTGCGCT displayed a PBM binding z-score of 2.65.

In turn, CCTTACGGGTCACTCCAGGTTACAGCATCGGAGT displayed a PBM binding z-score of 3.95.

AACTCTAGGTAACCAAGTTCAGTGAATGCCGAAC had a PBM binding z-score of 3.64.

Consider TCATATAGGTAAATGCTAGTTGAAAGTCCGATCT, for which the PBM binding z-score turned out to be 1.07.

The sequence CCTACTGGGCCAAAGGTCATTCATTCCAATGCTC had a PBM binding z-score of 4.67.
